Rows were chosen to be rich in hits. Some 7.4% of all compounds tested hit in one or more screens of this group.
NPC1 prom act: NPC1 promoter activation | Huh7 NPC1 promoter luciferase reporter, 24 h | Potency, µM (series often up to 9.22 µM), hits mostly activators | actives 2.4% (n = 320,000) | AID 485313; note: nearly all actives have a fitted effect of over 60% in size
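Stable NPC1-promoter luciferase Huh7 line; cpd (DMSO) 24 h, 37 °C, 5% CO2; Amplite luciferase reagent 10 min RT; luminescence readout. qHTS format.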
SMN2 splice up: SMN2 splice variant enhancement. AID 1458. Potency, µM (titrated, usually from 46.1 µM), actives largely listed as activators. HEK293 SMN2-luciferase splicing reporter, luminescence, 30-36 h. actives 2.8% (n = 210,000); note: nearly all actives have a fitted effect of over 55% in size
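qHTS luciferase splicing reporter: luminescence rises when SMN2 exon 7 is included in transfected HEK293 cells. Compound exposure lasted 30-36 h at 37C, with 4.5 mM final sodium butyrate as control, followed by a ONE-Glo read.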
FLuc counter: counter-screen for miR-21 project: firefly luciferase inhibitors or activators; P08659; purified FLuc, Km substrates, luminescence inhibition; Potency, µM (highest dose often 57.5 µM), actives largely listed as inhibitors; actives 6.9% (n = 360,000); AID 588342; note: nearly all actives have a fitted effect of over 55% in size
Target sequence (P08659 whole entry, looked up): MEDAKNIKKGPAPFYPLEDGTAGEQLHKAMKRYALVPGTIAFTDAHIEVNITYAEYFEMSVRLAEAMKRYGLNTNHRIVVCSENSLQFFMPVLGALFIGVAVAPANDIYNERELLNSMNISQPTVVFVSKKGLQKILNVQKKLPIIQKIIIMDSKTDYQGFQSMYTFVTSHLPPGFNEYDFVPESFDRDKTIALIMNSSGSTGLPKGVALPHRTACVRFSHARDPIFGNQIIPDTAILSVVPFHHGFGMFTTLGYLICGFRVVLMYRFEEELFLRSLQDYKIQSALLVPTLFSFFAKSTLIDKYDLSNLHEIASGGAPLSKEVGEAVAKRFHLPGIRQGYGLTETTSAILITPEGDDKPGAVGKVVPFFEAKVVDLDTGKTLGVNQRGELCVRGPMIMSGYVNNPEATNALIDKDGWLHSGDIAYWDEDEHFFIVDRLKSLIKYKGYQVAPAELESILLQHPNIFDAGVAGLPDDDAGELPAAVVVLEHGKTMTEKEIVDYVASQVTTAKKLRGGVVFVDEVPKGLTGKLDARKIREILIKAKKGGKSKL
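Biochemical qHTS of compounds, final roughly 60 µM downward over six points, against 10 nM purified firefly luciferase using Km concentrations of substrates (10 uM D-luciferin, 10 uM ATP) in Tris acetate pH 7.5 buffer; luminescence output.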
Rab9 promoter act: activates the Rab9 promoter; actives 2.8% (n = 320,000); Potency, µM (highest dose often 9.22 µM), actives largely listed as activators; Huh7 Rab9 promoter-luciferase reporter, luminescence, 24 h; note: nearly all actives have a fitted effect of over 60% in size
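Huh7 cells stably carrying a Rab9 promoter-luciferase reporter, 1500 cells per well in OP-MEM I with 10% FBS, treated with compound 24 hours at 37C. Luciferase activity read by luminescence after 10 minutes with Amplite reagent.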
ELG1 genotox: inducers of genotoxicity in HEK293T ELG1-luciferase cells; actives 1.3% (n = 330,000); Potency, µM (top dose mostly 46 µM), usual class: activators; AID 504466; HEK293T ELG1-luciferase reporter, luminescence, 16 h; note: nearly all actives have a fitted effect of over 60% in size
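HEK293T cells expressing luciferase-tagged ELG1 were treated with compound or DMSO for 16 hr at 37°C. Luciferase activity was then read after 30 min with ONE-Glo at room temperature; rising signal flags genetic stress.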
Numbers stand for hits; - = inactive; ? = inconclusive; . = not tested or not shown; [ ] = remark or other dose. Calls come from the whole dose curve; as a rule, active = well fitted curve in the direction sought with a large enough effect; inconclusive = small, poorly fitted or top-dose-only effect, or another doubt; inactive = no such curve, though single readings can be large; an effect the other way counts as inactive or inconclusive.

SMILES	NPC1 prom act	SMN2 splice up	FLuc counter	Rab9 promoter act	ELG1 genotox
COc1ccc(-c2oc3cccnc3c2/C=C/c2ccc(OC)c(OC)c2)cc1	-	.	7.6µM	-	-
COC(=O)CSC(C(=O)Nc1ccc(C)c(C)c1)c1ccccc1 (stereo not given)	-	-	16.9µM	-	-
O=C(NC(=S)Nc1ccccc1Cl)c1ccco1	?	.	9.5µM	?	-
CCOC(=O)c1c(C)[nH]c(C)c1S(=O)(=O)N(C)CC(=O)Nc1ccc(C)cc1Br	.	.	-	.	.
CC(=O)/C=C(\C)N=Nc1c(O)[nH]c2ccccc12	-	.	13µM	-	-
O=C(COc1ccc(Cl)cc1)NNC(=O)c1cccnc1	-	-	-	-	-
Cc1c(C(=O)Nc2cccc(Cl)c2)c2ccccn2c1CCc1ccncc1	-	-	17µM	-	-
Cc1ccc(NC(=O)c2sccc2C)cc1S(=O)(=O)N(C)C	-	-	19µM	-	-
C=CCN(CC=C)CCOc1cc(C)ccc1[N+](=O)[O-]	-	-	-	-	-
COc1ccc(-c2cc3nc(CCl)[nH]c(=O)c3s2)cc1	?	.	0.12µM	?	?
CSc1ncccc1C(=O)OCC(=O)c1ccc(C)s1	.	.	.	.	-
COc1cc(/C=N/O)ccc1OCc1ccc(Cl)cc1	0.63µM	6.3µM	1.3µM	0.4µM	2.1µM
N/C(=N\OC(=O)c1cc(Cl)ccc1Cl)c1ccncc1	-	.	13.5µM	?	?
COc1ccc(N2CCN(c3cnc4ccccc4n3)CC2)cc1	?	?	13.5µM	?	?
Cc1nc2cc(C(=O)OCC(=O)Nc3ccc(C#N)cc3)ccc2n1-c1ccccc1	-	-	-	-	-
COc1cc(C=O)ccc1OCCSc1ccc(C)cc1	-	-	?	-	16µM
C=CCc1ccc(OCc2ccc(C(=O)O)o2)c(OC)c1	?	.	4.8µM	?	?
CCOC(=O)C(Cc1c[nH]c2ccccc12)NC(=O)c1ccccc1Br (stereo not given)	-	.	0.675µM	-	?
Cc1csc(-c2coc3cc(O)cc(C)c3c2=O)n1	?	?	9.5µM	?	21µM
S=c1nc[nH]c2c1ncn2Cc1ccco1	.	-[9.22 µM]	.	.	.
O=C(/C=C/c1ccco1)Nc1ccccc1C(=O)Nc1cccc(C(=O)O)c1	-	.	3.01µM	-	-
Cc1ccc(C(=O)Nc2cccc(NC(=O)c3ccc(C)c([N+](=O)[O-])c3)n2)cc1[N+](=O)[O-]	-	.	-	-	-
O=C(CSc1nc2c([nH]c3ccccc32)c(=O)n1-c1ccc(Cl)cc1)N1CCCCCC1	.	.	-	.	.
CC1=NN(c2ccccc2)C(=O)/C1=C/N(C)C	-	.	-	-	-
O=C(c1ccc(-c2ccc([N+](=O)[O-])cc2)o1)N1CCCCC1	3.98µM	?	6.75µM	1µM	?
SMILES	NPC1 prom act	SMN2 splice up	FLuc counter	Rab9 promoter act	ELG1 genotox
CC(=O)NC12CC3CC(C1)CC(C(=O)OCC(=O)Nc1ncc(Cl)c(C)c1Cl)(C3)C2	-	-	-	-	-
CCCCC/C=C\C/C=C\C/C=C\C/C=C\CCCCCC(=O)NCCCC(=O)O	.	-	.	.	.
Cc1cc(N/N=C/c2ccccc2)nc(N)n1	-	.	17µM	-	?
CN=C1S/C(=C\c2cc(C)n(-c3ccccc3F)c2C)C(=O)N1C	?	-	0.34µM	1.6µM	?
Clc1ccc(-c2nc3c4cnn(-c5ccccc5Br)c4ncn3n2)c(Cl)c1	.	-	-	.	.
CCOC(=O)C1CCN(C(=O)C2CCN(C3=NS(=O)(=O)C(c4ccc(C)cc4)=C3CC)CC2)CC1	.	-	-	.	.
CC[C@](N)(CCC(=O)O)C(=O)O	.	-	.	.	.
c1ccc2c(c1)ncn2CCCOc1ccc2c(c1)CCC2	-	-	15.1µM	-	-
O=C(NS(=O)(=O)c1ccc(F)cc1)O[C@@H]1C(=O)c2cc(Br)ccc2O[C@H]1c1ccc2c(c1)OCO2	.	-	.	.	.
CCOC(=S)SCC(=O)O	.	-[9.22 µM]	.	.	.
O=C(Nc1ccccc1)C1=C[C@@H](C2CC2)C[C@@H](OCCCCO)O1	-	.	17µM	-	?
CCOc1ccc(NC(=O)c2c(NC(=O)c3ccco3)sc3c2CCC(C(C)(C)C)C3)cc1 (stereo not given)	.	-	-	.	.
COc1cccc(NC(=O)c2cnc(SCC(=O)N3CCOCC3)n(C)c2=O)c1	.	.	-	.	.
Cc1cccc(N2CCN(CCCNc3ncnc4onc(-c5ccc(Cl)cc5)c34)CC2C)c1 (stereo not given)	.	.	-	.	.
COc1ccc(/C=N/NC(=O)c2sccc2OCc2ccc(F)cc2)cc1OC	-	-	13.5µM	-	-
CCOC(=O)c1sc(-c2ccccc2)cc1N	?	?	13.5µM	?	12.6µM
CC(C)(CO)NC(=O)CCCOc1ccc(Cl)cc1Cl	?	10µM	?	?	11µM
CC1(C)OC(=O)C(=Cc2ccc(-c3ccc(S(N)(=O)=O)cc3)o2)C(=O)O1	-	-	10.7µM	-	?
Cc1ccc(NC(=O)CN2CCCCCC2)c(Br)c1	3.98µM	-	12µM	3.98µM	?
Cc1nc2c(ccc3nc(NC(=O)c4ccc(S(=O)(=O)N(C)C)cc4)sc32)s1	-	-	2.69µM	-	-
COc1ccc(-n2c(C)cc(/C=C3/SC(=S)N(C)C3=O)c2C)cc1	?	-	3.4µM	?	10µM
CC1=NN(c2ccccc2)C(=O)/C1=C\C=C\c1ccccc1	-	.	17µM	-	-
NC(=O)c1cc2ccccc2o/c1=N/NC(=O)c1cccs1	-	-	-	-	-
COC(=O)c1ccccc1C[C@]1(C(=O)OC)C=C[C@H](C)[C@@H](c2ccccc2)N1C(=O)C(F)(F)F	.	-	.	.	.
O=C(Nc1cccnc1)c1coc(=O)c2ccccc12	-	-	-	-	-
SMILES	NPC1 prom act	SMN2 splice up	FLuc counter	Rab9 promoter act	ELG1 genotox
CCOc1cc(-c2ccccc2)nc(N)n1	?	-	?	?	-
COc1ccc(C(=O)Nc2cccc3cccnc23)cc1OC	-	-	21µM	-	-
O=C(COCc1cc(-c2cccs2)on1)N1CCN(c2cccc(Cl)c2)CC1	.	.	-	.	.
O=C(O)c1ccc2c(c1)OCCCO2	-	.	-	-	-
Cc1ccc(OCc2ccc(C(=O)N3CCCC3)o2)c([N+](=O)[O-])c1	-	.	?	-	-
Cc1c(Cl)cccc1NC(=O)c1cc(C2CC2)on1	?	-	19µM	3.5µM	?
O=C(NC1CCS(=O)(=O)C1)c1ccc(-c2ccc(Br)cc2)o1 (stereo not given)	-	-	?	-	-
O=C1c2ccccc2C(=O)C1c1ccccn1	2.5µM	.	11µM	1.4µM	?
COc1cccc(C(=O)Nc2ccc(NC(=O)c3ccc(C(C)(C)C)cc3)cc2)c1	.	-	-	.	.
O=C(Nc1nc2ccccc2[nH]1)c1ccc(OC(F)F)cc1	0.13µM	.	0.54µM	0.28µM	1.5µM
Cc1cccc(NC(=O)CN2C(=O)S/C(=C\c3ccc(-c4cccc(C(=O)O)c4C)o3)C2=O)c1	-	-	19µM	-	-

Bioassay records (PubChem)
